The source of these data is patent US20040171041, “Preparation and use of single-stranded transcription substrates for synthesis of transcription products corresponding to target sequences” (published 2004).

The target in the experiment is T1, mini-vRNAP (N4 virion RNA polymerase transcriptionally active domain, His-tagged) (Bacteriophage N4, UniProt Q859P9 SEQ:38-1143).
T1 sequence: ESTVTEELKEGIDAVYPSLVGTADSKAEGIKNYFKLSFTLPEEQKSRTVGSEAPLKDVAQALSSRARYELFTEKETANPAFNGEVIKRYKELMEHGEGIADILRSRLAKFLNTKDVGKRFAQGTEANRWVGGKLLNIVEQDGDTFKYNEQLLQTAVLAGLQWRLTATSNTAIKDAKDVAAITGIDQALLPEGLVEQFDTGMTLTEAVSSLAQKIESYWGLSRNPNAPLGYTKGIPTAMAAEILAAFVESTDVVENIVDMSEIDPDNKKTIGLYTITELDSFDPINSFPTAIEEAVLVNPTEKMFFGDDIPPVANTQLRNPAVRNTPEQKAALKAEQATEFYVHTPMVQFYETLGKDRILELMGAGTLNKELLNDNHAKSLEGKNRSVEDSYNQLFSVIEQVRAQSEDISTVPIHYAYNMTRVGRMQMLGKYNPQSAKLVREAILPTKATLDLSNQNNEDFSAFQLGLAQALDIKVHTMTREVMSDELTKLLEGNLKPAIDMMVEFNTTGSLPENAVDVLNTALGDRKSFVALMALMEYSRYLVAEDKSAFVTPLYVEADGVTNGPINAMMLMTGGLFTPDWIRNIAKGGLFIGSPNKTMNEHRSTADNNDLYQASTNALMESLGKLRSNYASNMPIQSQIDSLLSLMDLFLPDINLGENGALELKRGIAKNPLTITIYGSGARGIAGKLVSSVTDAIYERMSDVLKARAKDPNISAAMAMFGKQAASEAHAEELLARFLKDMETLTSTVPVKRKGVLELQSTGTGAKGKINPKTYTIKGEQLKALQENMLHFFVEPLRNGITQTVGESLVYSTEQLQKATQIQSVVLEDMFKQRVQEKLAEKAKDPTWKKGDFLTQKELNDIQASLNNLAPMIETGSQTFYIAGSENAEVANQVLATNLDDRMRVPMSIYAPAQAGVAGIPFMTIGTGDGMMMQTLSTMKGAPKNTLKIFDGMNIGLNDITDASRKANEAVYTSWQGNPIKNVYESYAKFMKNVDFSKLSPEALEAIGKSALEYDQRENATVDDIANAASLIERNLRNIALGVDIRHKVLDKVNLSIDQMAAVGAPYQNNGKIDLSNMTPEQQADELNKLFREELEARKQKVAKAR
The experiment is described as follows: filter; further one order of magnitude reduction versus -2 pairing. The following applies: tags: N-terminal His6 (pBAD B leader); hairpin, extended stem; ssDNA; [NONE]. The text has this:
To study the sequence determinants of promoter binding, 20 base-long promoter oligonucleotides, containing the wild-type vRNAP promoter P2 sequence and substituted at every position with a single 5-Iodo-dU, were used. Whenever substitutions were made in the stem, the corresponding pairing base was changed to A. These oligonucleotides were ³²P end-labeled and used to determine the enzyme's affinity for promoter DNAs by a filter binding assay and the ability to crosslink to mini-vRNAP upon UV irradiation at 320 nm.
The effect of changes in the stem length of the hairpin on the ability of mini-vRNAP to bind P2 promoter DNA was analyzed. […] The stem can be shortened by two base pairs without change in the binding affinity. […] No binding is observed if one more nucleotide is removed and the loop cannot form.
Turning to TCCAAAAGAAGCGGAGCTTCTTTTG, the binding signal is roughly 1000 fold lower affinity.
